The record followed here is the supplement of paper PMC6555819.

Assay in all cases: PBM binding z-score (relative to random genomic background probes); higher = stronger binding; sequences stand for … in GC…GCGATTGACAGCGTAGAATGAAGG
In test [1] the test system is FXR:RXRa (NR concentration 270 nM, RXRa partner concentration 90 nM). An outline of the steps: (§1)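 Custom Agilent 4×180K protein-binding microarrays carried double-stranded probes. Their 34-nt variable regions held direct-repeat seeds, single-nucleotide variants, half-site ablations and random human genomic background sequences. Arrays were incubated 1 h with ligand-free nuclear receptor dimers in PBS pH 7.4, 2% milk, 0.02% Triton X-100, 1 mM DTT, 0.2 mg/mL BSA and 0.4 mg/ml salmon testes DNA. Antibodies against each partner (one per run) detected binding, and scanned fluorescence was regression-normalized. Binding z-scores use random background probes as reference.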

Test [2] has as its system LXRa:RXRa (NR concentration 270 nM, RXRa partner concentration 90 nM). The method in brief: as §1
The test system of test [3] is LXRa homodimer (NR concentration 270 nM). An outline of the steps: as §1
Test [4] has as its system LXRb:RXRa (NR concentration 270 nM, RXRa partner concentration 90 nM). The method in brief:
as §1

Test [5] deals with LXRb homodimer (NR concentration 270 nM). The method in brief:
as §1

For test [6], the system named is PPARa:RXRa (NR concentration 270 nM, RXRa partner concentration 90 nM). An outline of the steps: as §1
Test [7] deals with PPARg:RXRa (NR concentration 180 nM, RXRa partner concentration 90 nM). The method in brief: as §1
Test [8] deals with PPARg:RXRa 270nM:90nM, anti-RXR (NR concentration 270 nM, RXRa partner concentration 90 nM). An outline of the steps: as §1
Test [9] concerns PPARg:RXRa 30nM:10nM, anti-RXR (NR concentration 30 nM, RXRa partner concentration 10 nM). An outline of the steps: as §1
In test [10] the test system is PPARg:RXRa 90nM:30nM, anti-RXR (NR concentration 90 nM, RXRa partner concentration 30 nM). An outline of the steps:
as §1

For test [11], the system named is PPARg:RXRa DBDmut IVT, anti-RXR (DBD mutation: RXRa K156A/R161A, NR concentration 270 nM, RXRa partner concentration 90 nM). The method in brief: as §1
Test [12] relates to PPARg:RXRa IVT, anti-PPARg (NR concentration 270 nM, RXRa partner concentration 90 nM). The method in brief: as §1
The test system of test [13] is PPARg DBDmut:RXRa IVT, anti-PPARg (DBD mutation: PPARg1 K132A/R137A, NR concentration 270 nM, RXRa partner concentration 90 nM). An outline of the steps: as §1
The subject of test [14] is PPARg DBDmut IVT, anti-PPARg (DBD mutation: PPARg1 K132A/R137A, NR concentration 270 nM). The method in brief:
as §1

In test [15] the test system is PPARg homodimer (NR concentration 180 nM). The method in brief:
as §1

The test system of test [16] is PXR:RXRa (NR concentration 270 nM, RXRa partner concentration 90 nM). An outline of the steps: as §1
Test [17] has as its system PXR homodimer (NR concentration 270 nM). An outline of the steps:
as §1

Test [18] has as its system RARa:RXR (NR concentration 270 nM, RXRa partner concentration 90 nM). An outline of the steps: as §1
Test [19] has as its system RARa homodimer (NR concentration 270 nM). An outline of the steps: as §1
The test system of test [20] is RARb:RXRa (NR concentration 270 nM, RXRa partner concentration 90 nM). An outline of the steps:
as §1

ATCGAAAGGTCGAAGAGGTGAGTATACACCGTTT: the PBM binding z-score was 4.26 in test [1]; 3.51 in [2]; -0.1 in test [3]; 2.49 in [4]; 0.443 in test [5]; 4.09 in test [6]. In addition, the PBM binding z-score in [7] is 2.38; in [8], 2.8; in [9], 0.698; in test [10], 2.03; in test [11], -0.0174; in test [12], 1.75. Also, the PBM binding z-score in test [13] stood at 0.444; in test [14], 0.332; in test [15], 1.01; in test [16], 2.82; in test [17], 0.5; in test [18], 3.46. Also, the values for the PBM binding z-score in [19] and in test [20] were 0.27 and 3.62, respectively.
TCTTGTAGATCAAGCAGGTTACGAAAGCCTGAGT: the PBM binding z-score is 0.426 in test [1]; 0.343 in [2]; -0.343 in [3]; 0.659 in test [4]; -0.527 in test [5]; 1.03 in test [6]. Also, the PBM binding z-score in test [7] came to 0.00625; in test [8] it was 1.34; in test [9] it was 2.5; in [10], 1.88; in test [11], 1.76; in test [12] it was 1.04. For the same sequence, the PBM binding z-score in test [13] was -0.0946; in [14] it was 0.435; in test [15], 0.37; in [16], 0.615; in test [17] it was -0.0528; in test [18], 0.951. Further, the PBM binding z-score in [19] is -0.22; in [20], 0.516.
As for CAAACTAGGTCACCGGAAGGGCAAAGTCCGCATG, the PBM binding z-score in [1] was determined as 4.22; in test [2] it was 3.85; in test [3], 0.736; in [4] it was 2.88; in test [5], 0.171; in [6], 5.16. Moreover, the PBM binding z-score in test [7] amounted to 8.84; in test [8], 6.95; in test [9], 4.85; in [10], 6.67; in test [11], 8.45; in [12] it was 8.73. For the same sequence, the PBM binding z-score in test [13] is 1.66; in test [14] it was 1.37; in test [15] it was 1.44; in test [16], 3.29; in test [17], 0.241; in [18] it was 3.92. The PBM binding z-score turned out to be 0.698 in test [19] and 4.47 in [20].
Regarding CGAACTAGGGCAGAACAGGACAGTGAAGGATGAT, the PBM binding z-score in [1] was -0.103; in test [2], -0.326; in test [3], -0.302; in test [4], -0.521; in test [5], -0.666; in test [6], 1.4. Also, the PBM binding z-score turned out to be 2.24 in [7]; 1.47 in test [8]; 0.448 in test [9]; 0.819 in [10]; 5.8 in [11]; 5.34 in test [12]. Besides, the PBM binding z-score was 0.749 in test [13]; 1.12 in test [14]; 0.692 in test [15]; -0.477 in test [16]; -0.0295 in test [17]; 0.592 in test [18]. For the same sequence, the PBM binding z-score in [19] came out at 0.348; in test [20], 0.687.
Turning to TGAATGAGGTTATAAGAGCAGGGAACGTTGCAAA, the PBM binding z-score in test [1] was 1.63; in test [2] it was 1.78; in [3], -0.152; in test [4] it was 0.923; in [5], -0.0285; in [6] it was 2.86. The PBM binding z-score in [7] turned out to be 1.32; in [8] it was 2.13; in test [9] it was 0.717; in test [10] it was 1.52; in [11], 1.21; in test [12], 1.65. Also, the PBM binding z-score in test [13] was 0.835; in [14], 0.627; in test [15] it was 0.672; in [16] it was 0.661; in [17] it was -0.193; in test [18], 1.39. The results for the PBM binding z-score in test [19] and in test [20] were 0.226 and 1.29, respectively.
Take AGTCAAACTTCACTAGGTAACGTAAGATTCAGCT: the PBM binding z-score in test [1] is -0.0326; in test [2] it was -0.0348; in test [3] it was -0.0758; in test [4], 0.0812; in test [5], 0.248; in test [6], 0.271. In addition, the PBM binding z-score was determined as 0.504 in test [7]; 0.268 in test [8]; 0.187 in [9]; 0.101 in test [10]; 1.97 in test [11]; 2.66 in test [12]. For the same sequence, the PBM binding z-score in test [13] is 0.854; in test [14], 1.24; in test [15], 0.579; in [16], -0.238; in test [17], 0.241; in test [18] it was -0.00905. For the same sequence, the PBM binding z-score in test [19] is -0.136; in [20] it was 0.174.
Turning to AGAAGGAGGGCACGCTGAGTTGATAGCAGAGTAG, the PBM binding z-score was 0.55 in [1]; 0.52 in [2]; -0.359 in [3]; 0.551 in test [4]; 0.0256 in test [5]; 1.83 in [6]. In addition, the PBM binding z-score in test [7] came to 1.89; in test [8], 1.81; in test [9], 0.436; in [10] it was 1.01; in test [11], 4.39; in test [12], 4.02. Further, the PBM binding z-score in test [13] amounted to 0.794; in test [14] it was 0.398; in [15], 0.378; in [16], 1.16; in [17], 0.294; in test [18] it was 0.766. Further, the PBM binding z-score in test [19] was -0.141; in test [20], 2.32.
